These entries were drawn from the full list. The true hit rate is not given.
B1: il10ra_site1_normal_mot_HHH_b2_06090_af2_000000001_0001_1_19_H_._HHH_b1_07022_0001_0000500035_0000001_0 (protein)
chain: SSSSSQEVAELIIEAFRLLLRGDEEEVERLLEELKELAEELNDPALRRLVEILEEAIKAASSSSS
B2: il10ra_site1_sap_19_mot_HHH_b2_07521_000000141_0001_20_37_H_._HHH_b1_07537_af2_0001_0000400008_0000001_0_0001 (protein)
chain: SSSSSDEERLEELLEELKELLEEGDRERFLRVALEVLRLAFQSSDEEALQAVWRLVKKWGSSSSS
B3: il10ra_site1_normal_mot_HHH_b1_03094_000000294_0001_1_20_H_._HHH_b1_05478_af2_0001_0000100005_0000001_0 (protein)
chain: SSSSDEENQEALELSLEALRLALRGDPEKAREVLEEAFELAERANNERLLRIIEELLEALHSSSS
B4: il10ra_site1_normal_mot_HHH_b1_06789_af2_000000041_0001_1_20_H_._HHH_b1_02788_0001_0000100006_0000001_0 (protein)
chain: SSSSDLEEEIEEAIEEARENGDELIVQILEILLRQIRRDGSPNARWLVRQVIKALKNLLENSSSS
B5: il10ra_site1_sap_24_mot_HHH_b2_06857_af2_000000179_0001_42_54_H_._HHH_b1_04179_af2_0001_0000200006_0000001_1_0001 (protein)
chain: SSSSSDATRELYRLSKEAAELLAEGNPEEAQRVAEEAFELAEEAGNRVLLHAIEHLLRDISSSSS
B6: il10ra_site1_normal_mot_HHH_b2_07521_000000141_0001_20_37_H_._HHH_b1_01332_0001_0000100002_0000001_0_af2pred_0001 (protein)
chain: SSSSDEEEKRLRLALRLARFLIEQGDEEAARKLLEWIRELAKRANDEEALEEAQRLLEEVGSSSS
B7: il10ra_site1_normal_mot_HHH_b1_01879_000000050_0001_1_18_H_._HHH_b1_04021_0001_0000200009_0000001_0_af2pred_dldesign_0_af2pred (protein)
chain: SSSSSELDALLAALEAAVAAGDEAAVRELSVRVSRLALEANNKEVLKKVFDLMVDFYKKLSSSSS
B8: il10ra_site1_sap_20_mot_HHH_b1_05126_000000053_0001_38_52_H_._HHH_b2_05116_af2_0001_0000900047_0000001_0_0001 (protein)
chain: SSDEREELKEEVEEEVEKAVENKDPELVKEIIAKALMEAARLRDDQLSMAIIRIYARANQLLQSS
B9: il10ra_site1_normal_mot_HHH_b2_08144_af2_000000046_0001_38_52_H_._HHH_b1_00696_0001_0000600035_0000001_0 (protein)
chain: SSSSTEEIQRIMELLRRAAELLNEGNPEEAEKLIEEAEELVKEANDPLLEIQLRFLERDINSSSS
B10: il10ra_site1_sap_23_mot_HHH_b1_01233_000000085_0001_1_18_H_._HHH_b1_01214_0001_0000100002_0000001_0_0001 (protein)
chain: SSSSDEEHIEELARAVERQLEQLSKYDPRLLERLAEAARKALELWDEELAREIEELAKELLSSSS

molecular target: il10ra, Q13651; test: yeast display titration
Sequence (Q13651 whole entry): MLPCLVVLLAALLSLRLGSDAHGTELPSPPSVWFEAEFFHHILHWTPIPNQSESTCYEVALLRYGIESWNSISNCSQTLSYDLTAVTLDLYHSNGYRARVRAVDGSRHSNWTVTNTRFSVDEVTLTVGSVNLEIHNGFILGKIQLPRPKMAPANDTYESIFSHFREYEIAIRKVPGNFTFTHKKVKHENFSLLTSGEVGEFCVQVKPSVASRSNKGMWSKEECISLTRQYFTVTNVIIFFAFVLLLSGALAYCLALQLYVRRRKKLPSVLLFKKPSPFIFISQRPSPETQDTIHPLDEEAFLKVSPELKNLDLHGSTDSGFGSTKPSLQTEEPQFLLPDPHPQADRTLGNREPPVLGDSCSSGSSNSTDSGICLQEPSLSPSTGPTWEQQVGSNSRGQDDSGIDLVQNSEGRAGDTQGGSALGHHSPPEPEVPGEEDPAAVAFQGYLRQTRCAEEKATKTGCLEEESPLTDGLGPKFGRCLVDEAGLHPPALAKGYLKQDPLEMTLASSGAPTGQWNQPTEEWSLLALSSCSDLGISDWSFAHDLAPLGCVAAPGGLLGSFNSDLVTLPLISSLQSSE

Apparent Kd, inactive:
B1 no binding seen
B2 no binding seen
B3 no binding seen
B4 no binding seen
B5 no binding seen
B6 no binding seen
B7 no binding seen
B8 no binding seen
B9 no binding seen
B10 no binding seen
